Reference: the supplement of paper PMC6555819

Columns and labels:
Assay in all cases: PBM binding z-score (relative to random genomic background probes); higher = stronger binding; sequences stand for … in GC…GCGATTGACAGCGTAGAATGAAGG
[1] = tested on: FXR:RXRa (NR concentration 270 nM, RXRa partner concentration 90 nM)
Method in brief: (§1)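 On custom Agilent 4×180K arrays, double-stranded probes with 34-nt variable regions carried direct-repeat seeds, single-nucleotide variants, half-site ablations or random human genomic background. Ligand-free nuclear receptor dimers were applied for 1 h, and binding was read with antibodies against each partner (one per run). Binding z-scores come from regression-normalized fluorescence, with the random background probes as reference.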

[2] = tested on: LXRa:RXRa (NR concentration 270 nM, RXRa partner concentration 90 nM)
Method in brief: as §1

[3] = tested on: LXRa homodimer (NR concentration 270 nM)
Method in brief: as §1

[4] = tested on: LXRb:RXRa (NR concentration 270 nM, RXRa partner concentration 90 nM)
Method in brief: as §1

[5] = tested on: LXRb homodimer (NR concentration 270 nM)
Method in brief: as §1

[6] = tested on: PPARa:RXRa (NR concentration 270 nM, RXRa partner concentration 90 nM)
Method in brief: as §1

[7] = tested on: PPARg:RXRa (NR concentration 180 nM, RXRa partner concentration 90 nM)
Method in brief: as §1

[8] = tested on: PPARg:RXRa 270nM:90nM, anti-RXR (NR concentration 270 nM, RXRa partner concentration 90 nM)
Method in brief: as §1

[9] = tested on: PPARg:RXRa 30nM:10nM, anti-RXR (NR concentration 30 nM, RXRa partner concentration 10 nM)
Method in brief: as §1

[10] = tested on: PPARg:RXRa 90nM:30nM, anti-RXR (NR concentration 90 nM, RXRa partner concentration 30 nM)
Method in brief: as §1

[11] = tested on: PPARg:RXRa DBDmut IVT, anti-RXR (DBD mutation: RXRa K156A/R161A, NR concentration 270 nM, RXRa partner concentration 90 nM)
Method in brief: as §1

[12] = tested on: PPARg:RXRa IVT, anti-PPARg (NR concentration 270 nM, RXRa partner concentration 90 nM)
Method in brief: as §1

[13] = tested on: PPARg DBDmut:RXRa IVT, anti-PPARg (DBD mutation: PPARg1 K132A/R137A, NR concentration 270 nM, RXRa partner concentration 90 nM)
Method in brief: as §1

[14] = tested on: PPARg DBDmut IVT, anti-PPARg (DBD mutation: PPARg1 K132A/R137A, NR concentration 270 nM)
Method in brief: as §1

[15] = tested on: PPARg homodimer (NR concentration 180 nM)
Method in brief: as §1

[16] = tested on: PXR:RXRa (NR concentration 270 nM, RXRa partner concentration 90 nM)
Method in brief: as §1

[17] = tested on: PXR homodimer (NR concentration 270 nM)
Method in brief: as §1

[18] = tested on: RARa:RXR (NR concentration 270 nM, RXRa partner concentration 90 nM)
Method in brief: as §1

[19] = tested on: RARa homodimer (NR concentration 270 nM)
Method in brief: as §1

[20] = tested on: RARb:RXRa (NR concentration 270 nM, RXRa partner concentration 90 nM)
Method in brief: as §1

Sequence | PBM binding z-score [1] | PBM binding z-score [2] | PBM binding z-score [3] | PBM binding z-score [4] | PBM binding z-score [5] | PBM binding z-score [6] | PBM binding z-score [7] | PBM binding z-score [8] | PBM binding z-score [9] | PBM binding z-score [10] | PBM binding z-score [11] | PBM binding z-score [12] | PBM binding z-score [13] | PBM binding z-score [14] | PBM binding z-score [15] | PBM binding z-score [16] | PBM binding z-score [17] | PBM binding z-score [18] | PBM binding z-score [19] | PBM binding z-score [20]
CCTACTGGGCCACGAAAGGTCATTGAGTCAGTGA | 3.83 | 5.32 | 5.25 | 4.4 | 0.561 | 4.87 | 5.06 | 5.06 | 2.55 | 4.22 | 5.96 | 6.12 | 0.241 | -0.3 | 3.76 | 5.49 | 1.93 | 5.72 | 1.51 | 4.04
CAAACTAGGTCACGAAAGGTGAAAGTCGAATGAC | 5.43 | 5.63 | 0.891 | 4.24 | 0.569 | 6.05 | 9.57 | 7.7 | 6.24 | 7.8 | 8.57 | 8.88 | 1.44 | 1.5 | 3.13 | 4.13 | 0.228 | 4.69 | 1.24 | 4.84
CGTCCAAGGTCAAGGTTAGTGAAAGAGACTCGAA | 6.97 | 5.24 | 0.37 | 3.88 | 0.41 | 5.63 | 5.02 | 5.18 | 2.08 | 4.2 | 3.18 | 3.79 | 0.923 | 0.146 | 2.5 | 3.81 | 0.691 | 4.34 | 0.992 | 5.07
AGAATGAGGTTATACGTAGATCGGGGAAGAAAGT | 2.27 | 2 | 0.119 | 1.96 | 0.366 | 3.29 | 1.84 | 2.15 | 0.629 | 1.49 | 4.33 | 2.22 | 0.772 | -0.0447 | 1 | 1.43 | 0.718 | 1.92 | 0.264 | 1.58
TCTTGTATATCAGCAGGTTAAGAAAGCTGGCCAA | 0.775 | 0.883 | 0.29 | 1.03 | 0.727 | 0.972 | -0.165 | 1.63 | 3.19 | 2.42 | 2.07 | 0.6 | 0.115 | 0.41 | 0.718 | 0.584 | 0.0851 | 0.998 | 0.982 | 0.687
TCAGACAGGTGAAGGAAACTCAGGTACGCAGTCG | 0.911 | 1.04 | 0.00488 | 0.561 | 0.0545 | 1.05 | 0.717 | 2.37 | 4.29 | 3.32 | 2.96 | 0.598 | 0.181 | -0.163 | 0.667 | 0.502 | 0.224 | 0.564 | 0.502 | 0.976
TATACAGGGTCAAAGGCCAGATTACGAATGTCGA | 7.37 | 6.22 | 2.78 | 4.95 | 2.24 | 6.15 | 8 | 7.46 | 5.15 | 7.09 | 2.17 | 4.84 | 2.19 | 3.09 | 2.87 | 4.54 | 0.853 | 6.01 | 1.67 | 4.43
TCTTGTAGTTCAGCAGGTTAAGAAAGCTGGCCAA | 0.786 | 1.15 | 0.28 | 0.805 | 0.146 | 1.5 | -0.802 | 1.61 | 2.42 | 1.86 | 1.37 | 0.541 | -0.927 | 0.25 | 0.434 | 0.887 | 0.352 | 1.18 | 0.277 | 1.76
CCTTACGGGTCACTCCAGGTTATAGAATCGGAGT | 5.18 | 7.67 | 1.89 | 5.43 | 0.287 | 4.4 | 3.31 | 3.8 | 1.18 | 2.56 | 2.67 | 3.47 | 1.31 | 0.0238 | 1.95 | 5.29 | 0.455 | 4.11 | 0.74 | 3.68
CAGCCTAGGTAAGGGCCAGTATAGGAGGAACGTT | -0.618 | -0.931 | -0.62 | -1.05 | -1.17 | -0.738 | -0.026 | -0.51 | -0.469 | -0.635 | -0.707 | -0.473 | 0.308 | -0.484 | 0.0729 | -0.698 | -0.364 | -0.562 | -0.726 | -0.0366
ACTAGCAGGCCAAGTTTGGGTCACTCATACAAAG | 0.242 | 0.317 | -0.104 | 0.786 | -0.557 | 1.28 | 0.573 | 0.501 | -0.211 | -0.146 | 1.29 | 1.09 | -0.419 | -0.428 | 0.652 | 0.707 | -0.211 | 1.55 | -0.601 | 1.53
AGAATGAGGTTACCAAGGATCAGGGAAACGCTTG | 1.77 | 4.49 | -0.144 | 2.06 | -0.102 | 3.69 | 2.58 | 2.47 | 1.09 | 1.97 | 3.39 | 3.37 | 1.28 | 0.207 | 0.544 | 1.28 | 0.0221 | 2.01 | -0.233 | 2.04
ACTAGCTGGTCAGCTGAGGTCACACACAATTCGG | 3.62 | 3.57 | 2.15 | 3.21 | -0.0797 | 3.58 | 1.76 | 2.01 | 0.341 | 0.958 | 0.832 | 1.83 | 0.106 | -0.428 | 2.22 | 5.58 | 1.11 | 4.93 | 0.527 | 3.69
